Here are results for 30 compounds from PubChem BioAssay (NCATS).

A number with no mark means an inactive call. Results filed as inconclusive are left out. Active and inactive are the calls of the source. The call rests on the fitted dose curve; in most records, active means well fitted curve in the direction sought with a large enough effect; inconclusive means small, poorly fitted or top-dose-only effect, or another doubt; inactive means no such curve, though single readings can be large; an effect the other way counts as inactive or inconclusive.

The test system of test [1] is Nanoluciferase (engineered Oplophorus gracilirostris luciferase). The test is described as follows: Primary Nanoluciferase (NLuc) qHTS assay for identification of artifact compounds. (AID 1845222). Further: potency means the concentration at half of the fitted maximal effect.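 On activity, negative = inhibition: series mostly up to about 54 µM; 0% = DMSO and -100% = no enzyme.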 The gist of the method: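 Diluted conditioned medium from NLuc-expressing S16 cells treated with compounds for 15 min at room temperature, then Nano-Glo substrate added; luminescence read after 5 min. Percent inhibition versus no-enzyme and DMSO controls fitted to 4-parameter Hill equation.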

Test [2] in a line: Primary redox qHTS assay for identification of artifact compounds. (AID 1845223).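 Further: 0% = DMSO and 100% = reference compound.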 The gist of the method:
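Amplex Red (25 uM) and HRP (250 mU/mL) in HBSS, with compounds for 15 min, then 250 uM DTT for 30 min, room temperature, dark. Fluorescence 525/598 nm read; normalized to DMSO and 10 uM DA3003; Hill fit.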

`Cc1cc(C)c2nc(-c3ccccn3)cc(C(=O)Nc3ccc(S(=O)(=O)Nc4onc(C)c4C)cc3)c2c1`: the Potency result in test [1] and in test [2] was “inactive” in each case.
As for `CC(=O)/C=C/C1(O)C(C)(C)CC(O)CC1(C)O` (stereo not given), the Potency entry in test [1] and in test [2] was “inactive” in each case.
As for `C[C@H](/C=C/[C@@]1(O)[C@H](C)CC(=O)CC1(C)C)O[C@@H]1O[C@H](CO[C@@H]2OC[C@@H](O)[C@H](O)[C@H]2O)[C@@H](O)[C@H](O)[C@H]1O`, the Potency result in test [1] and in test [2] was “inactive” in each case.
Turning to `COc1cc(C(=O)OC[C@@]2(O)CO[C@@H](O[C@H]3[C@H](Oc4ccc(O)cc4)O[C@H](CO)[C@@H](O)[C@@H]3O)[C@@H]2O)cc(OC)c1O`, the Potency result in test [1] and in test [2] was “inactive” throughout.
As for `COc1cc(/C=C/C(=O)O[C@H]2C[C@@H]3C(C(=O)O)=CO[C@@H](O[C@@H]4O[C@H](CO)[C@@H](O)[C@H](O)[C@H]4O)[C@@H]3[C@H]2C)ccc1O`, the Potency entry in test [1] and in test [2] was “inactive” throughout.
For `COc1c(C)c(OCC=C(C)C)cc2c1COC2=O`, the Potency entry in test [1] and in test [2] was “inactive” throughout.
Regarding `CCC(C)C(C(=O)O)N1Cc2c(OCC=C(C)C)c(C)c(OC)c(C(=O)O)c2C1=O` (stereo not given), the Potency entry in test [1] and in test [2] was “inactive” in each case.
With `COC(=O)[C@H](Cc1cccc(C(=N)N)c1)[C@@H](C)NC(=O)c1ccc(-c2cc[n+]([O-])cc2)cc1`, the Potency entry in test [1] and in test [2] was “inactive” throughout.
For the compound `NC(=O)NCCCC(NC(=O)Cc1ccccc1)C(=O)O` (stereo not given), the Potency result in test [1] and in test [2] was “inactive” each time.
For `CC(=O)OCC1OC(OC2COC(OC3COC(OC4C(OC5C(CO)OC(OC6CCC7(C)C(CCC8(C)C7CC=C7C9CC(C)(C)CCC9(C(=O)OC9OC(CO)C(O)C(O)C9OC9OCC(OC%10OCC(O)(CO)C%10O)C(O)C9O)C(O)CC78C)C6(C)C)C(O)C5O)OCC(O)C4O)C(O)C3O)C(O)C2O)C(OC(=O)/C=C/c2ccccc2)C(O)C1OC(C)=O` (stereo not given), the activity, negative = inhibition in test [1] was 4.35% [at 6.45 µM]. Besides, the redox activity (% of DA3003) in test [2] was -4.05% [at 6.41 µM].
On to `CN1CCCC1Cc1c[nH]c2ccc(CCS(=O)(=O)c3ccccc3)cc12` (stereo not given), for which the Potency result in test [1] and in test [2] was “inactive” each time.
For the compound `CC(CCc1ccc(O)cc1)O[C@@H]1O[C@H](CO[C@@H]2OC(CO)[C@H](O)[C@H]2O)[C@@H](O)[C@H](O)[C@H]1O` (stereo not given in full), the Potency result in test [1] and in test [2] was “inactive” in each case.
Turning to `C=C(C(=O)O)[C@H]1C[C@]2(C)C(=O)CC[C@]23O[C@H]1C[C@@H]3C`, the Potency entry in test [1] and in test [2] was “inactive” each time.
Turning to `COc1cc([C@H]2OC[C@](O)(Cc3ccc(O[C@@H]4O[C@H](CO)[C@@H](O)[C@H](O)[C@H]4O)c(OC)c3)[C@@H]2CO)ccc1O`, the Potency result in test [1] and in test [2] was “inactive” in each case.
For `CC(=O)OC1C(O)/C(C)=C\C2C(OC(=O)c3ccccc3)C(C)CC2(OC(C)=O)C(OC(C)=O)C(C)/C=C/C(C)(C)C1OC(C)=O` (stereo not given), the Potency entry in test [1] and in test [2] was “inactive” each time.
On to `CC(C)C1CCC(C(=O)N[C@@H](Cc2ccccc2)C(=O)O)CC1` (stereo not given in full), for which the Potency entry in test [1] and in test [2] was “inactive” each time.
As for `CC1=CCC2C(C)(C)CCCC2(C)C1CC12OC1C(O)C(CO)=CC2O` (stereo not given), the Potency result in test [1] and in test [2] was “inactive” in each case.
For the compound `NC(=O)[C@@H]1CC[C@H](c2ccc(OCc3ccccc3F)cc2)N1`, the Potency entry in test [1] and in test [2] was “inactive” each time.
Turning to `CC1=C2CC(=O)C(C)CC/C=C(\C)CC2(O)OC1=O` (stereo not given), the Potency result in test [1] and in test [2] was “inactive” in each case.
Turning to `C[C@]1(OC(=O)/C=C\c2ccc(O)cc2)C[C@@H](O)[C@]2(O)C=CO[C@@H](O[C@@H]3O[C@H](CO)[C@@H](O)[C@H](O)[C@H]3O)C12` (stereo not given in full), the Potency result in test [1] and in test [2] was “inactive” throughout.
For `Cc1ccccc1-c1cc(N2CCN(C)CC2)ncc1N(C)C(=O)C(C)(C)c1cc(C(F)(F)F)cc(C(F)(F)F)c1`, the Potency result in test [1] and in test [2] was “inactive” in each case.
For `CC1CC(=O)C2C(O)(C1)CC(O)C13OC1c1c(O)cccc1C(=O)C23O` (stereo not given), the Potency entry in test [1] and in test [2] was “inactive” throughout.
`C[C@H]1[C@H](C)CC[C@]2(C(=O)O)CC[C@]3(C(=O)O)C(=CCC4[C@@]5(C)CC[C@H](O[C@@H]6O[C@@H](C)[C@H](O)[C@@H](O)[C@H]6O)C(C)(C)C5CC[C@]43C)[C@H]12` (stereo not given in full): the Potency entry in test [1] and in test [2] was “inactive” throughout.
Turning to `O=C(CC1CC(c2ccc(F)cc2F)=NO1)N1CCOCC1` (stereo not given), the Potency entry in test [1] and in test [2] was “inactive” each time.
Regarding `CC1CCCCCCCc2cc(O)cc(O)c2C(=O)O1` (stereo not given), the Potency entry in test [1] and in test [2] was “inactive” in each case.
Take `C/C=C1\[C@H](O[C@@H]2O[C@H](CO)[C@@H](O)[C@H](O)[C@H]2O)OC=C(C(=O)O)[C@H]1CC(=O)OCCc1ccc(O)cc1`: the Potency entry in test [1] and in test [2] was “inactive” each time.
In the case of `C/C=C(\C)C(=O)OCC1OC(OC2OC(CO)C(O)C(O)C2O)C(O)C(O)C1O` (stereo not given), the Potency entry in test [1] and in test [2] was “inactive” throughout.
As to `Cc1sc(C)c(C(=O)NC2(c3ccc(C(=O)O)cc3)CC2)c1Cc1ccc(C(F)(F)F)cc1`, in test [1], the Potency was 4.78 µM (active). In addition, the Potency entry in test [2] was “inactive”.
For the compound `CC1=CC(=O)CC(C)(C)C1CO[C@@H]1O[C@H](CO)[C@@H](O)[C@H](O)[C@H]1O` (stereo not given in full), the Potency result in test [1] and in test [2] was “inactive” in each case.
For `CC(C)c1ccc2c(c1)C(O)CC1C(C)(CO)CCCC21C` (stereo not given), the Potency result in test [1] and in test [2] was “inactive” each time.
